Reference: PubChem BioAssay AID1159580 (chemical genetic matrix, 2015)
Several values for one entry are separate records, joined by “and”; a condition that tells them apart may be missing. Equal values may be shown once. Among all 5,500 compounds or so, about 2,000 (36%) were called active. Inconclusive results (about 18%) are left out. Cut-off read from the data, not from the text of the source: active = normalized growth mostly below about 0.91 (no sharp cut-off); inconclusive = no clear call, values can overlap the other calls; inactive = mostly above about 0.92. The list shows a part of the results.

Test: chemical genetic growth profiling, strain panel (AID 1159580);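 note: tested at 20 µM; growth read once vehicle control cultures reached saturation at 30 °C; 1 = growth at the plate median or of vehicle wells; lower values mean less growth of the strain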
Conditions: S. cerevisiae deletion strains, growth OD

Measured: normalized growth

N[C@@H](Cc1ccc(O)c(O)c1)C(=O)O
inactive: locus YAL013W, strain DEP1, stronger effect = lower value 0.999 | locus YAL021C, strain ccr4, stronger effect = lower value 1 | locus YAL026C, strain drs2, stronger effect = lower value 0.989 | locus YAL030W, strain snc1, stronger effect = lower value 1 | locus YBL061C, strain skt5, stronger effect = lower value 1.01 | locus YBR009C, strain hhf1, stronger effect = lower value 0.982 | locus YBR021W, strain FUR4, stronger effect = lower value 1.14 | locus YBR023C, strain chs3, stronger effect = lower value 1 | locus YBR171W, strain sec66, stronger effect = lower value 0.997 | locus YBR229C, strain ROT2, stronger effect = lower value 1.01 | locus YBR231C, strain swc5, stronger effect = lower value 1 | locus YBR279W, strain paf1, stronger effect = lower value 1 | locus YCL011C, strain gbp2, stronger effect = lower value 1 | locus YCL016C, strain dcc1, stronger effect = lower value 0.997 | locus YCL029C, strain bik1, stronger effect = lower value 0.998 | locus YCL061C, strain MRC1, stronger effect = lower value 0.998 | locus YCL069W, strain vba3, stronger effect = lower value 1 | locus YCR088W, strain abp1, stronger effect = lower value 0.999 | locus YDL005C, strain med2, stronger effect = lower value 0.994 | locus YDL035C, strain GPR1, stronger effect = lower value 0.976 | locus YDL040C, strain nat1, stronger effect = lower value 0.998 | locus YDL074C, strain BRE1, stronger effect = lower value 0.969 | locus YDL101C, strain DUN1, stronger effect = lower value 0.993 | locus YDL134C, strain PPH21, stronger effect = lower value 0.997 | locus YDL185W, strain tfp1, stronger effect = lower value 0.955 | locus YDL192W, strain arf1, stronger effect = lower value 0.991 | locus YDR001C, strain nth1, stronger effect = lower value 1 | locus YDR069C, strain doa4, stronger effect = lower value 1 | locus YDR101C, strain arx1, stronger effect = lower value 1 | locus YDR137W, strain rgp1, stronger effect = lower value 1.01 | locus YDR150W, strain NUM1, stronger effect = lower value 0.947 | locus YDR159W, strain sac3, stronger effect = lower value 0.995 | locus YDR162C, strain NBP2, stronger effect = lower value 0.968 | locus YDR195W, strain ref2 0.962 | locus YDR297W, strain sur2, stronger effect = lower value 1.01 | locus YDR318W, strain mcm21, stronger effect = lower value 0.987 | locus YDR334W, strain swr1, stronger effect = lower value 1 | locus YDR335W, strain msn5, stronger effect = lower value 0.997 | locus YDR388W, stronger effect = lower value 1.01 | locus YDR392W, strain spt3, stronger effect = lower value 0.885 | locus YDR502C, strain sam2, stronger effect = lower value 0.999 | locus YEL003W, strain gim4, stronger effect = lower value 0.999 | locus YEL037C, strain rad23, stronger effect = lower value 1 | locus YEL061C, strain CIN8 (second series), stronger effect = lower value 0.999 | locus YEL061C, strain CIN8, stronger effect = lower value 0.998 | locus YER015W, strain faa2, stronger effect = lower value 1.01 | locus YER016W, strain bim1, stronger effect = lower value 0.995 | locus YER110C, stronger effect = lower value 0.993 | locus YER111C, strain swi4, stronger effect = lower value 0.995 | locus YER155C, strain BEM2 (second series), stronger effect = lower value 0.988 | locus YER155C, strain BEM2, stronger effect = lower value 1.02 | locus YER167W, strain BCK2, stronger effect = lower value 0.989 | locus YFR010W, strain ubp6, stronger effect = lower value 0.999 | locus YGL078C, strain dbp3, stronger effect = lower value 0.986 | locus YGL086W, strain mad1, stronger effect = lower value 0.98 | locus YGL167C, strain pmr1, stronger effect = lower value 0.994 | locus YGL173C, strain kem1, stronger effect = lower value 1 | locus YGL227W, strain vid30, stronger effect = lower value 0.986 | locus YGL240W, strain doc1, stronger effect = lower value 0.986 | locus YGL248W, strain PDE1, stronger effect = lower value 0.989 | locus YGL253W, strain hxk2, stronger effect = lower value 1 | locus YGR078C, strain PAC10, stronger effect = lower value 0.932 | locus YGR135W, strain pre9, stronger effect = lower value 0.996 | locus YGR229C, strain SMI1, stronger effect = lower value 0.928 | locus YGR252W, strain gcn5, stronger effect = lower value 1.03 | locus YHR013C, strain ard1, stronger effect = lower value 0.943 | locus YHR027C, strain rpn1, stronger effect = lower value 1.01 | locus YHR030C, strain SLT2, stronger effect = lower value 0.997 and 0.962 | locus YHR079C, strain IRE1 (second series), stronger effect = lower value 0.995 | locus YHR079C, strain IRE1, stronger effect = lower value 0.951 | locus YHR094C, strain hxt1, stronger effect = lower value 0.988 | locus YHR129C, strain ARP1, stronger effect = lower value 0.991 | locus YHR142W, strain chs7, stronger effect = lower value 1.01 | locus YHR200W, strain rpn10, stronger effect = lower value 0.992 | locus YIL066C, strain RNR3, stronger effect = lower value 0.928 | locus YIL073C, strain SPO22, stronger effect = lower value 0.866 | locus YIL125W, strain kgd1, stronger effect = lower value 0.984 | locus YIR030C, strain dcg1, stronger effect = lower value 1 | locus YJL092W, strain hpr5, stronger effect = lower value 0.991 | locus YJL095W, strain BCK1 (second series), stronger effect = lower value 1 | locus YJL095W, strain BCK1, stronger effect = lower value 1.01 and 0.968 | locus YJL115W, strain asf1, stronger effect = lower value 1 | locus YJL129C, strain trk1, stronger effect = lower value 1 | locus YJL134W, strain LCB3, stronger effect = lower value 0.99 | locus YJL154C, strain vps35, stronger effect = lower value 1 | locus YJL164C, strain tpk1, stronger effect = lower value 1 | locus YJL166W, strain qcr8, stronger effect = lower value 0.997 | locus YJL168C, strain set2, stronger effect = lower value 1.01 | locus YJL187C, strain SWE1 (second series), stronger effect = lower value 0.984 | locus YJL187C, strain SWE1, stronger effect = lower value 1 | locus YJR043C, strain POL32, stronger effect = lower value 0.996 | locus YJR066W, strain TOR1, stronger effect = lower value 0.928
